# Measured values: PubChem BioAssay (NCATS)
# Inconclusive results are not listed. Where a call stands in place of a potency, no number is given. Calls of active or inactive are those of the source. Unless noted, calls follow the shape of the dose curve; as a rule, active = well fitted curve in the direction sought with a large enough effect; inconclusive = small, poorly fitted or top-dose-only effect, or another doubt; inactive = no such curve, though single readings can be large; an effect the other way counts as inactive or inconclusive.
# Assays:
# [1] = target: Cytochrome P450 3A4 (Homo sapiens) (UniProt P08684); assay: qHTS Assay for Inhibitors and Substrates of Cytochrome P450 3A4 (AID 884); also: nearly all actives have a fitted effect of over 50% in size; also: potency is read from the fitted curve at half-maximal effect
# Procedure, shortened: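 20 nM human CYP3A4 with 25 uM Luciferin-PPXE (at KM) in 200 mM KPO4, preincubated 10 min with compound; NADPH regeneration started a 60 min RT reaction. Luciferin detected by luminescence, normalized to 57 uM ketoconazole as full inhibition.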
# [2] = Confirmation and Secondary Assay for Modulators of Hemoglobin Beta Chain Splicing at IVS2 654 locus (AID 910);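 also: HeLa cells stably carrying EGFP split by mutant beta-globin IVS2-654 intron; per-well total GFP intensity by laser scanning cytometry after 2-day treatment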
# Procedure, shortened: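 Readout: per-well total peak green fluorescence (488 nm ex, 500–520 nm em) from objects 5–250 µm, reflecting correct splicing of an EGFP-654 reporter. Compounds were applied for 2 days at 37 °C to overnight-plated HeLa EGFP-654 cells; controls were DMSO and 500 nM IVS2-654 PNA.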
# [3] = Confirmation and Secondary Assay for Modulators of Hemoglobin Beta Chain Splicing at IVS2 705 locus (AID 930);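 also: HeLa cells stably expressing the EGFP-705 splicing reporter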
# Procedure, shortened: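 HeLa cells stably carrying EGFP interrupted by mutant beta-globin IVS2-705 intron (CMV-driven) were seeded at 500 cells/well, treated next day with compound for 2 days at 37C; corrected splicing restores EGFP, read as total peak GFP intensity per well.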
# [4] = qHTS Assay for Lipid Storage Modulators (AID 1519; calls by dose curve); details: Drosophila S3 cells, BODIPY lipid droplet/cell ratio, laser cytometry, cells loaded with oleic acid; for activity change, negative = inhibition: at 57.5 µM (top of the series)
# Procedure, shortened: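 Cells seeded at 5,000 per well were treated with compounds over a concentration series and loaded with oleic acid (400 uM, as added). Lipid droplet fluorescence (488 nm excitation, 500-530 nm channel) was read by laser-scanning cytometry and normalized to 20 uM Triacsin C.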
# [5] = target: Ubiquitin carboxyl-terminal hydrolase 1 (Homo sapiens) (UniProt O94782); assay: Inhibitors of USP1/UAF1: Pilot qHTS (AID 504865);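 also: rhodamine fluorescence freed from ubiquitin-rhodamine substrate followed over time; top concentration of the series differs between compounds; nearly all actives have a fitted effect of over 35% in size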
# Procedure, shortened: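 Enzyme-free wells gave the negative control, while test wells held 1nM USP1/UAF1 preincubated with compound for 15 min at room temperature. Ub-Rho at 150nM final started the reaction, and fluorescence at 480/540 nm was recorded kinetically.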
# [6] = target: Cytochrome P450 3A4 (Homo sapiens) (UniProt P08684); assay: qHTS Assay for Activators of Cytochrome P450 3A4 (AID 885); also: nearly all actives have a fitted effect of over 65% in size; also: potency is read from the fitted curve at half-maximal effect
# Procedure, shortened: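 Signal was normalized against complete inhibition by 57 uM ketoconazole. The reaction used 20nM CYP3A4 with 25uM Luciferin-PPXE, 10-min compound preincubation and a 60-min NADPH-supported step at RT.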
# [7] = measured here: cell count channel max response
# [8] = measured here: lipid channel max response
# Chain of Ubiquitin carboxyl-terminal hydrolase 1 (Homo sapiens) (O94782 whole entry, looked up): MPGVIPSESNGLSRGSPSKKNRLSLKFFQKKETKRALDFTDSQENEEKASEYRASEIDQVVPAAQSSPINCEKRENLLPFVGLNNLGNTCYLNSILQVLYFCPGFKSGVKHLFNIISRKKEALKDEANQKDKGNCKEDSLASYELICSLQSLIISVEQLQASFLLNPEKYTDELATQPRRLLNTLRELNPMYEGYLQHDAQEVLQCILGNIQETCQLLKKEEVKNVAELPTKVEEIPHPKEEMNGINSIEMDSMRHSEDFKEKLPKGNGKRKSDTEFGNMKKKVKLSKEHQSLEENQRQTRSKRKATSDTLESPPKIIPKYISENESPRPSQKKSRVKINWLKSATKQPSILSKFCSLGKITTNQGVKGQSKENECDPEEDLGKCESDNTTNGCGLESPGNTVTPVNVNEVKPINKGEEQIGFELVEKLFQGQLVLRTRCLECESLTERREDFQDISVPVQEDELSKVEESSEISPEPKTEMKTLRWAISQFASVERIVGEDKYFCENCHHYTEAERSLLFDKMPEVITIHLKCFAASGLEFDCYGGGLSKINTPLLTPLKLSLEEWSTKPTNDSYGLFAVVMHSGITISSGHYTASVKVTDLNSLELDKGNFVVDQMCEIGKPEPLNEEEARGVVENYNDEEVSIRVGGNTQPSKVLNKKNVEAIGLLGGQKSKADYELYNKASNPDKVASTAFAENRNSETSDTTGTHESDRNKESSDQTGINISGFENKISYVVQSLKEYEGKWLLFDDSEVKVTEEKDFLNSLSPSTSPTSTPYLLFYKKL
# Chain of Cytochrome P450 3A4 (Homo sapiens) (P08684 whole entry, looked up): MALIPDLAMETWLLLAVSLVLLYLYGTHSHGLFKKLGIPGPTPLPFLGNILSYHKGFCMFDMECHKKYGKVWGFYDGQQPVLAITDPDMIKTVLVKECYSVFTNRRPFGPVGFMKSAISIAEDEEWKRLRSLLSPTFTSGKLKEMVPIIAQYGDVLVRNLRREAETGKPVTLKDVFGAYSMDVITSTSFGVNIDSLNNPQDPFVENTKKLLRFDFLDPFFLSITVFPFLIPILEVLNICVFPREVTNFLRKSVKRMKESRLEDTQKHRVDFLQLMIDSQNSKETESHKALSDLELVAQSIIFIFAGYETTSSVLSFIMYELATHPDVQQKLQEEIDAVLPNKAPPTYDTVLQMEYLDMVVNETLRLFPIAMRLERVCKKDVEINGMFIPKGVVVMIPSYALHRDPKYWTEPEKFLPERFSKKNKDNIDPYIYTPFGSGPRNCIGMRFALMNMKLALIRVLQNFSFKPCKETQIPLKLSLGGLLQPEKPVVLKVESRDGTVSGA
Structure (SMILES),Potency [1],Potency [2],Potency [3],"activity change, negative = inhibition [4]","max response [4, 7] [%]","max response [4, 8] [%]",Potency [5],Potency [6]
C/C1=C/CC(C)(C)/C=C/C/C(C)=C/CC1,inactive,inactive,inactive,0.556% (inactive),16.1,16.9,inactive,
COc1ccc2c(c1OC)OCC(c1ccc(OC)c(OC)c1OC)C2 (centres undefined),inactive,inactive,inactive,9.26% (inactive),12.7,23.2,inactive,
C/C=C(/C)C(=O)OC1Cc2c(ccc3ccc(=O)oc23)OC1(C)C (centres undefined),inactive,inactive,inactive,2.21% (inactive),9.88,14.5,inactive,15.8 µM (active)
CCCc1cc(OC)c2c(c1)OCO2,7.94 µM (active),inactive,inactive,11.5% (inactive),-8.72,1.71,inactive,inactive
C[C@@]12CCC3c4ccc(OS(=O)(=O)O)cc4CCC3C1CCC2O (some centres undefined),inactive,inactive,inactive,4.64% (inactive),6.41,9.99,inactive,
Nc1nc2c([nH]c(=S)n2C2OC(CO)C(O)C2O)c(=O)[nH]1 (centres undefined),inactive,inactive,inactive,2.15% (inactive),0.955,15.7,inactive,
OC/C=C/c1ccc(O)c(O)c1,15.8 µM (active),inactive,inactive,8.76% (inactive),13.5,23.8,inactive,inactive
COC1C[C@@H](O[C@@H]2C(C)C(=O)OC(C)C(C)C(O)C(C)C(=O)[C@@]3(CO3)CC(C)C(OC3OC(C)CC(N(C)C)C3O)C2C)OC(C)[C@@H]1O (some centres undefined),6.31 µM (active),inactive,inactive,4.89% (inactive),4.4,11,inactive,inactive
CC(=O)OC1CC(OC(C)=O)[C@]2(C)C(CC(=O)[C@]3(C)C2CC[C@@]2(C)C(c4ccoc4)OC(=O)C4O[C@@]423)C1(C)C (some centres undefined),20 µM (active),inactive,inactive,4.36% (inactive),11.4,20.9,inactive,inactive
Cc1cc(=O)c2c(O)cc(O)c(C)c2o1,25.1 µM (active),inactive,inactive,14% (inactive),5.24,21.1,inactive,inactive
COc1c(OC)c2occc2c2oc(=O)ccc12,10 µM (active),,inactive,12.4% (inactive),0.397,12.4,inactive,inactive
COc1ccc2c(c1)[C@]1(C)CCC(=O)C[C@H]1CC2,3.16 µM (active),inactive,inactive,8.23% (inactive),-1.73,6.33,inactive,inactive
COc1cc(-c2coc3cc(OC)c(OC)c(OC)c3c2=O)cc(OC)c1OC,inactive,inactive,inactive,2.36% (inactive),17.7,21.5,inactive,
CCOC(=O)c1c(C)cc(O)cc1O,25.1 µM (active),,inactive,13% (inactive),-2.16,14.3,inactive,inactive
O=c1cc(-c2ccc(O)cc2)oc2ccc(O)cc12,3.16 µM (active),inactive,inactive,6.92% (inactive),7.61,15.4,inactive,inactive
COc1cc(NS(C)(=O)=O)ccc1Cc1c2ccccc2nc2ccccc12,inactive,inactive,inactive,4.8% (inactive),13,21.3,inactive,
COc1ccc(-c2c(O)c3c(OC)c4c(cc3oc2=O)OC(C)(C)C=C4)cc1,6.31 µM (active),inactive,inactive,-13.4% (inactive),-5.03,-5.79,inactive,inactive
CC1C(O)CC2C(C(=O)O)=CO[C@@H](O[C@H]3OC(CO)C(O)C(O)C3O)C21 (some centres undefined),inactive,inactive,inactive,4.54% (inactive),10.9,15.2,inactive,
C=C1C(C2(C)C=CC(=O)C(C)(C)C2CC(=O)OC)CC[C@@]2(C)C(c3ccoc3)OC(=O)C3OC132 (some centres undefined),2.51 µM (active),inactive,inactive,4.06% (inactive),5.07,10.2,inactive,inactive
CCCCCC1C(=O)CCC1CC(=O)OC (centres undefined),inactive,inactive,inactive,7.58% (inactive),6.16,16,inactive,
CON,inactive,inactive,inactive,4.31% (inactive),12.5,21.6,inactive,
COc1cc(OC)c2c(=O)c(O)c(-c3ccc(OC)c(OC)c3)oc2c1,2.51 µM (active),,inactive,4.09% (inactive),5.03,9.16,inactive,inactive
Cc1cc(O)cc(O)c1C(=O)O,25.1 µM (active),inactive,inactive,4.63% (inactive),10.6,18.2,inactive,inactive
CC(=O)OC1C[C@@]2(C)C(c3ccoc3)OC(=O)C3O[C@@]32[C@]2(C)C(OC(C)=O)CC3C(C)(C)C(OC(C)=O)CC(OC(C)=O)[C@@]3(C)C12 (some centres undefined),5.01 µM (active),,inactive,-11.3% (inactive),-1.68,-11,inactive,inactive
O=c1cc(-c2ccc(O)c(O)c2)oc2ccccc12,15.8 µM (active),inactive,inactive,2.38% (inactive),-4.12,2.75,inactive,inactive
CO[C@]1(NC(=O)C(C(=O)O)c2ccc(O)cc2)C(=O)N2C(C(=O)O)=C(CSc3nnnn3C)COC21 (some centres undefined),inactive,inactive,inactive,9.58% (inactive),18.1,35.5,inactive,
